Shown are actives, neighbours in structure and some others; about 2.6% of the full set was active somewhere.
TWEAK Fn14 block – TWEAK-Fn14 signaling inhibition | hit rate 2% among 360,000 | TWEAK-stimulated Fn14 reporter cells, luciferase luminescence, 8 h | inhibition, % at 10 µM | AID 1159606; in the data active = inhibition above about 50%
LMP1 NFkB inh – inhibitors of Epstein-Barr LMP1-induced NF-kappaB reporter. LMP1-induced NF-kappaB luciferase reporter cells, luminescence. inhibition, % at 12.5 µM. hit rate 0.69% among 350,000. AID 504558; in the data active = inhibition above about 41%;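 note: 0% = neutral control wells and 100% = reference inhibitor control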
TROY signal inh – inhibitors of TROY-dependent NF-kB signaling; Q293 LMP1-TROYcd NF-kB luciferase reporter, 4 h; inhibition, % at 10 µM; hit rate 0.98% among 360,000;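 active = compounds whose plate-normalised and pattern-corrected inhibition of the luciferase reporter signal at the single screening dose is 50% or more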
LGR2 inh – Drosophila LGR2 receptor signaling inhibition; inhibition, % at 9.99 µM; hit rate 0.35% among 380,000; HEK293 LGR2, CRE-luciferase, bursicon-stimulated, 4 h;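 active = drop in luminescence signal, shown as inhibition above about 50% in the replicate tests, limit read from the data, passing the limit was not always enough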;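 note: agonist challenge used bursicon conditioned medium at about half maximal strength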
EWS-Fli block – blocks EWS/Fli oncoprotein-driven transcription. AID 651661. inhibition, % at 12.6 µM. A673 NR0B1-luciferase reporter, viability-normalised. hit rate 0.67% among 350,000;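 active = mean inhibition of at least 50% after viability correction, with every replicate also passing that limit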;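 note: firefly luciferase signal divided by Alamar Blue viability fluorescence both relative to DMSO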
DNA binding – small molecule DNA binding by fluorescence polarization; shares compounds with EWS-Fli block; salmon sperm DNA acridine orange fluorescence polarization; AC35, µM (doses to about 68 µM), for inactives: at the top dose activity change, negative = DNA binding; hit rate 2% among 640; AID 720586;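 active = fitted curve reaches a 35% signal fall AC35 below twice the sample's top valid tested dose, actives reach about 48 µM in these data; inactive = the rest, including activity in the rising direction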;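 note: lower polarization ratio signals compound binding to DNA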
An asterisk follows results filed as active; u = inconclusive; x = not tested or not shown; ! = not confirmed by another sample; [ ] = dose if it differs, or a comment.

SMILES | TWEAK Fn14 block | LMP1 NFkB inh | TROY signal inh | LGR2 inh | EWS-Fli block | DNA binding
CCCNC(=O)N1[C@H](C#N)[C@H](c2ccc(C#Cc3ccc(F)cc3)cc2)[C@H]1CO | x | x | x | 53* | 71* | 3%
O=C(Cn1nc(C(=O)O)c2ccccc2c1=O)Nc1cccc(S(=O)(=O)N2CCCCCC2)c1 | 2 | -13 | 34 | -2 | 6 | x
O=[N+]([O-])c1ccc(N=Nc2ccc(O)cc2O)cc1 | -19 | -23 | 4 | x | x | x
Cc1ccc(C(=O)O/N=C(\N)c2ccccn2)cc1 | 103* | 79* | 84* | 101* | 52* | 3%
Cc1cc(N/C=C/C(=O)c2cccs2)ccc1F | -1 | -67 | -30 | -44 | -83 | x
O=C(N/N=C/c1sc(N2CCOCC2)nc1-c1ccccc1)c1ccccc1Cl | -7 | 15 | 8 | 24 | 1 | x
CCOc1ccc(OCc2ccc(C(=O)NN=Cc3ccc[nH]3)cc2)cc1 | 52* | 10 | 10 | 8 | 57* | 0%
O=C(CCCCN1CCCCC1)c1ccccc1 | -6 | 7 | -17 | 1 | -2 | x
COc1ccc(-c2nnc(NC(=O)c3ccc(S(=O)(=O)N4CCCc5ccccc54)cc3)o2)cc1 | -8 | 49* | 3 | x | x | x
O=C(c1cc(COc2c(F)cccc2F)on1)N1CCC(c2ccccc2Cl)C1 (stereo not drawn) | -28 | 2 | -30 | -17 | -59 | x
COc1ccc(C(=S)N2CCCCCC2)cc1 | 7 | 33 | -3 | x | x | x
COc1cc(CNCc2ccccc2Cl)ccc1OCC(=O)NC1CCCCC1 | 86* | 8 | 4 | -9 | x | x
O=C(C[C@H]1C[C@@H]2c3cc(NC(=O)Nc4ccc(C(F)(F)F)cc4)ccc3O[C@@H]2[C@@H](CO)O1)NCCc1ccccc1 | x | x | x | 29 | 38 | x
COc1ccc(NC(=O)c2ccc(Cl)nc2)cc1S(=O)(=O)N1CCOCC1 | 14 | -4 | 5 | -6 | 1 | x
CCOC(=O)N1CCN(C(=O)c2ccc(Cn3c(=S)[nH]c4cc5c(cc4c3=O)OCO5)cc2)CC1 | 4 | -2 | 50 | x | x | x
COc1ccc(S(=O)(=O)N(C)C)cc1NC(=O)CCNC(=O)c1ccco1 | -5 | 5 | -7 | 7 | 2 | x
Cc1ccc(C(CC(=O)O)Nc2nc(N3CCOCC3)nc(N3CCOCC3)n2)cc1 (stereo not drawn) | -5 | 4 | -9 | -4 | 65* | -4%
CN1C(=O)c2cc(NC(=O)C3CCCCC3)ccc2OC[C@@H]2O[C@H](CC(=O)NCc3ccccc3F)CC[C@@H]21 | x | x | x | 3 | -5 | x
O=C(NCC[C@H]1CC[C@@H](NC(=O)C2CCCCC2)[C@H](CO)O1)c1cc(Cl)cc(Cl)c1 | x | x | x | -4 | 7 | x
Oc1c(C(Nc2nc3ccccc3s2)c2ccco2)ccc2cccnc12 (stereo not drawn) | 57* | 61* | 14 | x | x | x
CO[C@H]1CN(C)C(=O)c2ccc(NS(=O)(=O)c3ccc(C)cc3)cc2OC[C@H](C)N(Cc2nccs2)C[C@H]1C | x | x | x | 18 | -3 | x
COc1ccc(S(=O)(=O)Nc2ccc3c(c2)C(=O)N([C@H](C)CO)C[C@@H](C)[C@@H](CN(C)Cc2ccc(C(=O)Nc4ccccc4N)cc2)O3)cc1 | x | x | x | -9 | 56* | -1%
O=C(CCl)N(c1ccc(Cl)cc1)c1c[nH]c2ccccc12 | 67* | u | -78 | -39 | x | x
CC(C)(C)[S@](=O)N1Cc2cc(C(=O)NCC(F)(F)F)nc(-c3cccc(-c4cccc(F)c4)c3)c2[C@@H]1CCO | x | x | x | 13 | 55* | -2%
O=c1c(-c2ccccc2Cl)coc2c(CN3CCCCC3)c(O)ccc12 | 64* | -7 | 3 | 11 | -10 | x
SMILES | TWEAK Fn14 block | LMP1 NFkB inh | TROY signal inh | LGR2 inh | EWS-Fli block | DNA binding
C[C@@H]1CCCCO[C@@H](CN(C)S(=O)(=O)c2cn(C)cn2)[C@H](C)CN([C@@H](C)CO)C(=O)c2cc(NS(=O)(=O)c3cccs3)ccc2O1 | x | x | x | 11 | -2 | x
C[C@@H]1CN([C@@H](C)CO)C(=O)c2cc(NS(=O)(=O)c3ccc(F)cc3)ccc2O[C@@H]1CN(C)Cc1ccc(C(=O)Nc2ccccc2N)cc1 | x | x | x | 6 | 54* | -7%
C[C@H]1CN([C@@H](C)CO)C(=O)c2cc(N(C)C)ccc2O[C@H]1CN(C)Cc1ccc(C(=O)Nc2ccccc2N)cc1 | x | x | x | 10 | 61* | -8%
O=C(CSc1nccn1-c1ccc(Cl)cc1)Nc1ccc2c(c1)OCO2 | -1 | 4 | -3 | x | x | x
COc1cc(SC)ccc1C(=O)Nc1cccc(C)n1 | 11 | -3 | -46 | -83 | -46 | x
O=C1c2ccccc2C(=O)N1CCCCNc1ccccc1 | -27 | -16 | -51 | -6 | 57* | -7%
O=C(NCC1CC1)[C@@H]1[C@@H](CO)[C@@H]2Cn3c(ccc(-c4cccnc4)c3=O)[C@@H]2N1C(=O)NC1CCCC1 | x | x | x | 2 | -2 | x
CC(=O)Nc1cccc(Oc2ccc3c(c2)C(=O)N(CCC(=O)O)C3=O)c1 | 88* | -4 | x | x | x | x
C[C@@H]1CN([C@H](C)CO)C(=O)c2cc(C#CCN(C)C)cnc2O[C@H]1CN(C)Cc1ccc(-c2ccccc2)cc1 | x | x | x | -1 | 54* | -17%
C[C@@H]1CN([C@H](C)CO)C(=O)c2cc(NC(=O)Cc3ccccc3)ccc2O[C@H]1CN(C)Cc1ccc(C(F)(F)F)cc1 | x | x | x | 12 | -1 | x
O=C(c1ccc(-n2cnnn2)cc1)N1CCOCC1 | -7 | 5 | 14 | x | x | x
C=CC[n+]1c(-c2ccc(C)cc2)csc1Nc1ccc(NC(C)=O)cc1 | 51* | 39 | 41 | -39 | 62* | -6%
COC(=O)C[C@H]1C=C[C@@H](NC(=O)Nc2ccc(C(F)(F)F)cc2)[C@H](CO)O1 | x | x | x | 9 | 67* | -3%
CCOc1ccc(-c2noc(CCC(=O)O)n2)cc1 | 71* | -1 | 30 | -15 | 54* | -5%
CC(C)C(=O)NC(c1ccco1)c1ccc2cccnc2c1O (stereo not drawn) | 7 | 21 | 11 | u | x | x
CC(C)NC(=O)N(C)C[C@H]1OCCCC[C@H](C)Oc2ccc(NC(=O)CCC(F)(F)F)cc2C(=O)N([C@@H](C)CO)C[C@H]1C | x | x | x | 9 | x | x
CCS(=O)(=O)CCSc1nc2ccccc2s1 | -8 | -3 | -2 | x | x | x
O=C(Nc1ccc2nc3n(c(=O)c2c1)CCCCC3)c1cc([N+](=O)[O-])ccc1F | 97* | -5 | 85* | u | x | x
Cc1ccc(/C=C2\SC(=S)N(CCC(=O)NNC(=O)c3ccccc3O)C2=O)cc1 | -17 | -4 | 1 | 26 | 51* | 5%
COc1ccc(OC)c(/C=C/c2ccnc3ccccc23)c1 | 40 | 7 | -10 | -3 | 70* | -14%
O=C(C1CC1)N1CC2(C1)[C@@H](c1ccccc1)[C@@H](CO)N2Cc1cncnc1 | x | x | x | 9 | 1 | x
O=C(NCCO)c1cc2ccccc2cc1O | 12 | 15 | -2 | x | x | x
C[C@H](CO)N1C[C@H](C)[C@H](CN(C)Cc2ccc(C(=O)Nc3ccccc3N)cc2)Oc2ccc(N(C)C)cc2C1=O | x | x | x | -18 | 65* | 3%

Assay outcomes (PubChem)
